The source made the active and inactive calls. Cut-off read from the data, not from the text of the source: active = activation above about 85%; inactive = the rest.
Target: Peroxisome proliferator-activated receptor gamma (Homo sapiens) (UniProt P37231)
Assay: partial agonism at human PPARgamma receptor – cell-based, luciferase reporter, luminescence, primary screen (AID 504452);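 note: Cos-1 cells carrying PPARgamma and a response element luciferase reporter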
Conditions: cell-based PPARg luciferase reporter, at 5 µM, stronger effect = higher value; activation (% of full agonist control): measured here: relative to full agonist control

Peroxisome proliferator-activated receptor gamma (Homo sapiens), sequence (P37231 whole entry, looked up): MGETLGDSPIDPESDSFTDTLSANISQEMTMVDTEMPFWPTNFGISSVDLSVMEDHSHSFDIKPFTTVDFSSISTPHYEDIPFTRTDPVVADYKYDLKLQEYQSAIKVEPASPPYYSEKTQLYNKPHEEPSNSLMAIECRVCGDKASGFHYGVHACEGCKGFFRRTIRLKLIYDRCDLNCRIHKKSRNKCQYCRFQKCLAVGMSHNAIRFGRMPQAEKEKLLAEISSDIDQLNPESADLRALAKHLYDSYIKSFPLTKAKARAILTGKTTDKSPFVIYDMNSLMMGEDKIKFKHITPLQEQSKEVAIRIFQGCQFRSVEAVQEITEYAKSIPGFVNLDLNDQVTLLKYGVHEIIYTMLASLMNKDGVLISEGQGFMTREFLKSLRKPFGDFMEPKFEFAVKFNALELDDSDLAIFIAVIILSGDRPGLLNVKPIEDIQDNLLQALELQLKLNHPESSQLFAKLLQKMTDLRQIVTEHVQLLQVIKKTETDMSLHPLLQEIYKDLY

| Compound | activation (% of full agonist control) [%] | activation (% of partial agonist control) |
| --- | --- | --- |
| Cc1cccc(Cn2cc3c(=O)n(Cc4cccc(F)c4)nc-3c3ccccc32)c1 | 38 | 84.2% (inactive) |
| Cc1ccc(OCC(=O)Nc2ccc(N3CCN(C(=O)c4ccco4)CC3)cc2)cc1 | 31.4 | 69.5% (inactive) |
| COc1cccc(CN2CCN(Cc3ccc4c(NC(C)=O)cccc4n3)CC2CCO)c1 (stereo unspecified) | 36.5 | 80.7% (inactive) |
| Cc1cccc(NC(=O)CSc2nc(=O)n(CCN3CCOCC3)c3c2CCCC3)c1C | 33.1 | 73.2% (inactive) |
| Cc1cccc(NC(=O)CN2C(=O)N/C(=C/c3ccc(-c4cccc(C(=O)O)c4C)o3)C2=O)c1 | 34.1 | 75.5% (inactive) |
| O=C1C2CCCN2c2ccc(S(=O)(=O)N3CCOCC3)cc2N1Cc1cccc(C(F)(F)F)c1 (stereo unspecified) | 32.4 | 71.8% (inactive) |
| Cc1ccc(S(=O)(=O)Nc2ccccc2F)cc1C(=O)N1CCN(c2ccccc2O)CC1 | 33 | 73% (inactive) |
| CCOc1cccc(/C(O)=C2/C(=O)C(=O)N(CCN3CCOCC3)C2c2ccncc2)c1 (stereo unspecified) | 41.3 | 91.4% (active) |
| CCc1ccc(N2CC(C(=O)OCC(=O)Nc3ccc(C(C)=O)cc3)CC2=O)cc1 (stereo unspecified) | 31 | 68.6% (inactive) |
| Cc1nn(CC(=O)N2CCC(N3CCCCC3)CC2)c(=O)c2c1sc1ccccc12 | 27.9 | 61.8% (inactive) |
| Cc1ccc2nc(N3C(=O)C(O)=C(C(=O)c4ccco4)C3c3cccc(O)c3)sc2c1 (stereo unspecified) | 46.7 | 103% (active) |
| Cc1c(CNCCC2=CCCCC2)c(C(=O)O)c(C)n1Cc1ccccc1 | 10 | 22.2% (inactive) |
| CCN(C(=O)CSc1nnc(-c2ccc(F)cc2)c2ccccc12)C1CCS(=O)(=O)C1 (stereo unspecified) | 34.5 | 76.4% (inactive) |
| CC(=O)N1N=C(c2ccccc2)CC1c1cn(Cc2ccccc2)c2ccccc12 (stereo unspecified) | 44.7 | 99% (active) |
| COC(=O)c1ccc(NC(=O)C(=O)c2cn(CC(=O)N3CCOCC3)c3ccccc23)cc1 | 32.1 | 71.1% (inactive) |
| O=S(=O)(NCC(c1ccc2c(c1)OCO2)N1CCOCC1)c1ccc(F)cc1 (stereo unspecified) | 35.4 | 78.4% (inactive) |
| O=C(COc1coc(CN2CCc3ccccc3C2)cc1=O)Nc1cccc(Cl)c1 | 29.2 | 64.6% (inactive) |
| COc1cccc(NS(=O)(=O)c2ccc3c(c2)C2C=CCC2C(c2ccc(C(=O)O)cc2)N3)c1 (stereo unspecified) | 32.7 | 72.4% (inactive) |
| CC(Oc1ccc(F)cc1)C(=O)Nc1ccc(N2CCOCC2)cc1N1CCOCC1 (stereo unspecified) | 31.2 | 69.2% (inactive) |

| Compound | activation (% of full agonist control) [%] | activation (% of partial agonist control) |
| --- | --- | --- |
| COc1ccc(S(=O)(=O)N2CCCCC2)cc1NC(=O)C1CSC2(C)CCC(=O)N12 (stereo unspecified) | 40.2 | 89% (active) |
| COc1ccc(N2CCN(C3CC(=O)N(Cc4ccc(N5CCCC5=O)cc4)C3=O)CC2)cc1 (stereo unspecified) | 27.6 | 61.2% (inactive) |
| O=C(COc1cc(F)ccc1[N+](=O)[O-])N1N=C(c2cccs2)CC1c1ccco1 (stereo unspecified) | 35.6 | 78.9% (inactive) |
| COc1ccc(N(CC(=O)N2c3ccccc3CC2C)S(=O)(=O)c2c(C)nn(C)c2C)cc1 (stereo unspecified) | 32.3 | 71.5% (inactive) |
| O=C1C(=O)N(CCCn2ccnc2)C(c2ccc(Cl)cc2)/C1=C(\O)c1ccc2c(c1)OCCO2 (stereo unspecified) | 41.5 | 91.9% (active) |
| Nc1ccc(-n2c(N)c(C(=O)NCc3ccc4c(c3)OCO4)c3nc4ccccc4nc32)cc1 | 26.3 | 58.3% (inactive) |
| O=C1C(=O)N(Cc2ccccc2)C(c2cccc(O)c2)/C1=C(\O)c1ccc2c(c1)OCCO2 (stereo unspecified) | 25.6 | 56.7% (inactive) |
| O=C(Cc1c(C(=O)O)[nH]c2ccccc12)Nc1ccc2c(c1)OCO2 | 7.95 | 17.6% (inactive) |
| O=c1[nH]c2cc3c(cc2cc1CN(CCN1CCOCC1)C(=S)NCC1CCCO1)OCO3 (stereo unspecified) | 26.6 | 59% (inactive) |
| Cc1nc2c(sc(=S)n2Cc2ccco2)c(=O)n1CC(=O)Nc1cc(F)ccc1F | 32.4 | 71.8% (inactive) |
| O=C(Nc1cc(F)ccc1F)C1CCCN(c2ncnc3c2nc2n3CCCCC2)C1 (stereo unspecified) | 32.1 | 71% (inactive) |
| COc1ccc(C=NNS(=O)(=O)c2ccc(F)cc2)cc1COc1cc(F)ccc1[N+](=O)[O-] | 42.9 | 95% (active) |
| CC(=O)N/C(=C\c1ccc2c(c1)OCO2)C(=O)NC(C(=O)O)c1ccccc1 (stereo unspecified) | 27.7 | 61.4% (inactive) |
| O=C(CNC(=O)c1nc[nH]c1C(=O)N1CCc2ccccc2C1)OCc1ccccc1 | 40.3 | 89.3% (active) |
| O=C(C1=C(O)C(=O)N(c2nc3ccc(Cl)cc3s2)C1c1ccco1)c1ccco1 (stereo unspecified) | 42.1 | 93.2% (active) |
| COc1ccc(/C(O)=C2/C(=O)C(=O)N(Cc3ccco3)C2c2cccs2)cc1 (stereo unspecified) | 32.1 | 71.1% (inactive) |
| O=C(c1nc2ccccn2c1CN1CCCC(O)C1)N1CCN(C2CCCCC2)CC1 (stereo unspecified) | 46.4 | 103% (active) |
| O=C(NC(Cc1c[nH]c2ccccc12)C(=O)O)/C(=C/c1ccc(F)cc1)NC(=O)c1ccccc1 (stereo unspecified) | 32.2 | 71.2% (inactive) |
| COc1ccc(CN2CCN(Cc3ccc(C)cc3)C(CCO)C2)cc1OC (stereo unspecified) | 33.7 | 74.6% (inactive) |
